Source: PubChem
M1 agonist: M1 muscarinic receptor agonists, primary screen, CHO-M1 cells, Fluo-4 calcium, agonist mode; Muscarinic acetylcholine receptor M1; Fluo-4 calcium fluorescence; stronger effect = higher value; B-score at 10 µM; hit rate 3% among 64,000; AID 626, 2007;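 active = fluorescence rise, raw or as B-score row- and column-corrected plate score, outside the 99.7% band of its plate's samples, either direction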
Cav3 T inh: Cav3.2 calcium influx blockers – cell-based, Fluo-4 calcium fluorescence, FDSS, MLSMR library, primary screen. hit rate 4% among 100,000. Cav3.2-expressing cells; stronger effect = lower value. Voltage-dependent T-type calcium channel subunit alpha-1H (Homo sapiens), O95180. B-score at 10 µM;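 active = single-dose well whose peak fluorescence ratio is a statistical outlier from its plate by either plate-standardised score or position-corrected B-score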
PLAP act: PLAP enzyme activators, biochemical, luminescence, HTS; activation fold at 20 µM; Alkaline phosphatase, placental type (Homo sapiens), P05187; AID 696, 2007; hit rate 1.2% among 96,000; purified PLAP enzyme, luminescent substrate read-out; stronger effect = higher value; in the data active = activation fold above about 2
Her2 expr inh: inhibitors of Her2 protein expression, primary screen, SKBR-3 cells, AlphaScreen, 66K library; Receptor tyrosine-protein kinase erbB-2 (Homo sapiens), P04626; SKBR-3 HER2 protein level, 18-24 h; stronger effect = lower value; HER2 level % of control, % at 10 µM; hit rate 0.69% among 65,000; AID 645, 2007;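 active = HER2 level under 5% of the carrier-only control; inconclusive = no clear call, values can overlap the other calls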;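 also: 100% = DMSO carrier and 0% = 500 nM PU-H71 HSP90 inhibitor; lower value means stronger loss of Her2 protein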
M1 antagonist: antagonists of rat M1 muscarinic receptor | B-score at 10 µM | CHO-M1 cells, Fluo-4 calcium, ACh EC80 antagonist mode; stronger effect = lower value | AID 628, 2007 | hit rate 3.4% among 64,000;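 active = calcium fluorescence response, raw or row-and-column corrected B-score, differing from the plate sample mean either way at a set confidence level, mostly lower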
M1 agonist conf: rat M1 muscarinic receptor agonists, confirmation, CHO-M1 cells, Fluo-4 calcium, duplicate retest; hit rate 19% among 1,700; fluorescence change (max-min) at 10 µM; Fluo-4 calcium fluorescence, agonist mode; actives lie on both sides; shares compounds with M1 agonist; AID 1488, 2009;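 active = fluorescence change differs from the solvent-only DMSO control mean at a set confidence level in both duplicate runs; inconclusive = differs from solvent-only control mean in just one of two runs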;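 also: an EC20 dose of acetylcholine follows compound addition during the same imaging run; raw fluorescence intensity difference in instrument units with no normalization to controls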
M4 ag counter: agonist activity at rat M4 receptor, confirmation, counter-screen for M1 allosteric modulator project, cell-based, agonist mode; shares compounds with M1 agonist; CHO M4/Gqi5 cells, Fluo-4 calcium fluorescence; actives lie on both sides; fluorescence change (max-min) at 10 µM; hit rate 9% among 1,700; AID 1741, 2009;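 active = fluorescence change differing from the plate's solvent-only control wells at 99.7% confidence in both duplicates, whether higher or lower; inconclusive = differs from solvent controls in only one of two duplicates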
Target sequence (P08485 whole entry, looked up): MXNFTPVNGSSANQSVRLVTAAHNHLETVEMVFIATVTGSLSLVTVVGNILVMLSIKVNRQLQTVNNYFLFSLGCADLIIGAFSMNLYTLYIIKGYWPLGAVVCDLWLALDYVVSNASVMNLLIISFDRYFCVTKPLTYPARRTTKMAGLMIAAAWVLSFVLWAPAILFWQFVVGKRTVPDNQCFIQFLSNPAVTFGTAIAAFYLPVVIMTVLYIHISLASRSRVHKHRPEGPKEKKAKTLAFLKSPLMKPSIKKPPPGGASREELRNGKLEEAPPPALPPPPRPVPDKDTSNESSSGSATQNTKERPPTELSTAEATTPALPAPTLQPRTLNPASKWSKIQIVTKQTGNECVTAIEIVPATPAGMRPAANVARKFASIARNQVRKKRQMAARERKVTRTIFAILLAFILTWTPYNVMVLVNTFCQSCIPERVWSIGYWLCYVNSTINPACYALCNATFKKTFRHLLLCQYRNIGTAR
M1 antag conf: rat M1 muscarinic receptor antagonists, confirmation, CHO cells, Fluo-4 calcium, duplicate; shares compounds with M1 antagonist; ACh EC80 antagonism; stronger effect = lower value; calcium response (max-min fluorescence) at 10 µM; hit rate 43% among 1,700;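 active = calcium response below the same-plate mean of wells given acetylcholine alone at its 80%-effect dose, minus 3 SD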;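 also: raw fluorescence intensity difference in arbitrary instrument units and not normalized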
mGluR4 antag: human mGluR4 response to M1 antagonist hits, M1 allosteric modulator project, cell-based, antagonist mode, secondary assay 1; shares compounds with M1 antagonist; CHO-mGluR4 calcium flux, Fluo-4 fluorescence, glutamate EC80; stronger effect = lower value; fluorescence response (max-min) at 10 µM; hit rate 0.9% among 1,700;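 active = fluorescence response below the plate's average for near-maximal glutamate wells, less 3 SD of those wells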;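 also: raw unnormalized fluorescence span taken in the window right after glutamate addition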
An asterisk follows results filed as active; ? = inconclusive; · = no result given. Hits are enriched below; roughly 7.9% of the tested compounds scored in any of these assays.

SMILES	M1 agonist	Cav3 T inh	PLAP act	Her2 expr inh	M1 antagonist	M1 antag conf	mGluR4 antag	others
O=C(CSc1nnc(-c2ccccc2)o1)OCc1ccccc1	-0.0558	0.224	0.8	104.1	1.43	·	·
COC(=O)c1c(NC(=O)c2nc3ncccn3n2)sc(C(=O)N(C)C)c1C	-0.0273	·	1.6	85.7	-0.0538	·	·
CS(=O)(=O)N1CCN(C(=O)NC23CC4CC(CC(C4)C2)C3)CC1	-0.675	0.46	1	104.1	0.89	·	·
N#C/C(=N\Nc1ccccc1Cl)C(=O)c1ccccc1	·	·	1	·	·	·	·
CCC[C@@H]1CCCO[C@@](C(=O)NCc2cc(C)n(C)n2)(C(F)(F)F)C1	·	1.05	·	·	·	·	·
COc1ccccc1NC(=O)CN(Cc1ccco1)C(=O)c1cccs1	-0.396	-0.499	0.9	118.7	0.0147	·	·
CCOC(=O)c1cnc2c(C)cccc2c1NCc1ccco1	1.81	1.54	1.3	117.0	-8.34*	321*	249
COc1ccc(-c2cn3c(C)c(C(=O)N4CCN(c5ccc(OC)cc5)CC4)sc3n2)cc1	-0.904	·	·	77.2	0.615	·	·
CCC(CC)C(=O)Nc1c2c(nn1-c1ccc(OC)cc1)CS(=O)C2 (centres undefined)	-2.45*	0.451	0.7	100.3	-3.28*	675	175	M1 agonist conf=?;M4 ag counter=-35.7
COC(=O)/C=c1/s/c(=C(\C#N)C(=O)NCc2ccco2)n(-c2ccccc2)c1=O	0.777	0.653	1.7	126.7	-2.23*	669	218
CCC1CCCCN1CCNC(=O)C1CCN(S(=O)(=O)c2c(C)noc2C)CC1 (centres undefined)	0.076	-1.06	1.8	90.5	-11.9*	385*	179
Cc1nn(CC(=O)O)c(C)c1Cl	·	1.28	0.9	·	·	·	·
O=C(CCCn1c(=S)[nH]c2cc3c(cc2c1=O)OCO3)N1CCN(c2ccccc2F)CC1	-0.128	-0.724	1.5	105.6	0.075	·	·
CCN(CC)CC(=O)Nc1cc(C)c2c(=O)oc3ccccc3c2n1	0.721	·	·	79.0	0.0259	·	·
CC1CCCCN1CCNC(=O)c1cc2c(=O)n(C)c3ccccc3c2n1C (centres undefined)	-2.73*	0.558	1.8	61.6	-4.17*	419*	254	M1 agonist conf=-17.1;M4 ag counter=-24.9
CCOc1ccccc1NC(=O)CC1Nc2cc(C)c(C)cc2NC1=O (centres undefined)	-2.28*	-2.77	1.4	50.6	-2.65*	597	232	M1 agonist conf=-10;M4 ag counter=-40.9
CCN(C1CCCCC1)S(=O)(=O)c1ccc(S(=O)(=O)N2CCN(CCC#N)CC2)cc1	0.046	-0.433	1.4	76.1	-1.52*	327*	206
Cc1cc(C(=O)CSc2nnnn2C)c(C)n1CCc1ccc(F)cc1	-0.918	0.301	0.4	103.9	-2.13*	644	231
CC(C)CC1C(C#N)=C(N)Oc2n[nH]c(-c3ccccc3)c21 (centres undefined)	·	-0.0518	·	·	·	·	·
O=C(c1ccccc1)c1ccc(OCC(O)CN2CCCCC2)cc1 (centres undefined)	0.0439	0.809	1.3	74.4	-2.21*	381*	264
CCn1cc(C2=NC(C(C)C)CO2)c2ccccc21 (centres undefined)	-0.762	-0.276	1.2	54.0	-6.53*	412*	270
COc1cc2c(C(=O)NCCCN3CC(C)CC(C)C3)cn(CC(C)C)c(=O)c2cc1OC (centres undefined)	-0.131	1.29	1.6	98.5	-2.48*	499*	238
CCN(CC)C(=O)C1CCCN(c2ccc([N+](=O)[O-])cc2/C=N/NC(=O)c2cccc([N+](=O)[O-])c2)C1 (centres undefined)	·	·	1.3	·	·	·	·
CC(NC(=O)c1ccc(N(C)C)cc1)C(c1cccs1)N1CCN(C)CC1 (centres undefined)	0.187	-0.265	1.4	124.6	-3.93*	632	183
CC(=O)c1ccc(OCC(O)CN2C(C)(C)CC(O)CC2(C)C)cc1 (centres undefined)	0.0866	0.192	1.2	102.5	-3.13*	622	243
SMILES	M1 agonist	Cav3 T inh	PLAP act	Her2 expr inh	M1 antagonist	M1 antag conf	mGluR4 antag	others
CC(C)COC(=O)C(C#N)c1nc2ccccc2nc1N1CCN(Cc2ccccc2)CC1 (centres undefined)	-2.29*	-3.96*	1.3	90.4	-1.32*	631	178	M1 agonist conf=8.35;M4 ag counter=-8.44
CCOc1ccc(N=Cc2c(O)cc(C)oc2=O)cc1	-3.45*	0.607	1	89.3	-10.4*	688	203	M1 agonist conf=-12.5;M4 ag counter=?
O=S(=O)(c1ccc(Cl)cc1)N1CCC(N2CCCCCC2)CC1	0.522	0.915	1.1	110.3	-4.65*	545	259
Cc1ccc(NC(=O)CSc2nc3ccccc3c(=O)n2CCCC(=O)N2CCCC2)cc1	0.0159	-0.0184	1	84.7	-0.311	·	·
Cc1c(C(=O)NCc2cccnc2)oc2ccc(S(=O)(=O)N3CCCCC3)cc12	2.06	0.284	·	93.8	-0.365	·	·
CCN(CCNC(=O)c1cc(C)nn1-c1ccccc1)c1ccccc1	-0.433	0.437	1.6	84.6	-0.0262	·	·
O=C(N/N=C/c1ccco1)c1cc(-c2ccccc2)n[nH]1	·	-0.713	·	·	·	·	·
CCOC(=O)c1ccc(NC(=O)N2CCN(CCc3ccccc3)CC2)cc1	-2.4*	-0.211	1.6	78.6	-2.21*	459	192	M1 agonist conf=-1.67;M4 ag counter=-23.3
Nn1c(SCC(=O)NC(=O)NCc2ccco2)nnc1-c1ccc(OC(F)F)cc1	·	·	1.3	·	·	·	·
O=C(Nc1ccc2c(c1)OCO2)c1ccc(COc2ccc3c(c2)CCC3)o1	-0.665	-1.87	0.8	110.3	-1.92*	647	232
O=C1CC(N2CCN(Cc3ccc4c(c3)OCO4)CC2)C(=O)N1CCc1ccccc1 (centres undefined)	-2.47	0.274	1.7	92.2	-1.24*	482	220
Cc1cc(C)cc(N(C(C)C(=O)NCCC2=CCCCC2)S(C)(=O)=O)c1 (centres undefined)	·	0.0242	1.8	·	·	·	·
O=C(Nc1ccccc1)N1CCCC(c2nc(-c3cccs3)no2)C1 (centres undefined)	-0.109	-0.986	0.9	91.1	-0.257	·	·
